The whole screen tested about 390,000 compounds, of which about 4,000 (1%) were called active. Inconclusive results (about 7%) are left out. For the sample, actives were picked, then their nearest neighbours and some compounds at random. Values without a mark were called inactive. The call rests on the fitted dose curve; in most records, active means well fitted inhibition curve with a large enough effect; inconclusive means small, poorly fitted or top-dose-only effect, or another doubt; inactive means no such curve, though single readings can be large or run the other way.
Target: DNA polymerase iota (Homo sapiens) (UniProt Q9UNA4)
Test: qHTS for Inhibitors of Polymerase Iota
Conditions: Pol iota fluorescent replication assay, 10 min; series mostly up to 115 µM; activity, negative = inhibition: at the top concentration
Procedure, shortened: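 Fluorescent replication assay read twice, at 0 min and 10 min after adding 50 nM (final) substrate. Enzyme (10 nM) and compounds were first incubated 15 min at room temperature; enzyme-free buffer wells were negative controls.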
Potency means the concentration at half of the fitted maximal effect.

Sequence of DNA polymerase iota (Homo sapiens) (Q9UNA4 whole entry, looked up): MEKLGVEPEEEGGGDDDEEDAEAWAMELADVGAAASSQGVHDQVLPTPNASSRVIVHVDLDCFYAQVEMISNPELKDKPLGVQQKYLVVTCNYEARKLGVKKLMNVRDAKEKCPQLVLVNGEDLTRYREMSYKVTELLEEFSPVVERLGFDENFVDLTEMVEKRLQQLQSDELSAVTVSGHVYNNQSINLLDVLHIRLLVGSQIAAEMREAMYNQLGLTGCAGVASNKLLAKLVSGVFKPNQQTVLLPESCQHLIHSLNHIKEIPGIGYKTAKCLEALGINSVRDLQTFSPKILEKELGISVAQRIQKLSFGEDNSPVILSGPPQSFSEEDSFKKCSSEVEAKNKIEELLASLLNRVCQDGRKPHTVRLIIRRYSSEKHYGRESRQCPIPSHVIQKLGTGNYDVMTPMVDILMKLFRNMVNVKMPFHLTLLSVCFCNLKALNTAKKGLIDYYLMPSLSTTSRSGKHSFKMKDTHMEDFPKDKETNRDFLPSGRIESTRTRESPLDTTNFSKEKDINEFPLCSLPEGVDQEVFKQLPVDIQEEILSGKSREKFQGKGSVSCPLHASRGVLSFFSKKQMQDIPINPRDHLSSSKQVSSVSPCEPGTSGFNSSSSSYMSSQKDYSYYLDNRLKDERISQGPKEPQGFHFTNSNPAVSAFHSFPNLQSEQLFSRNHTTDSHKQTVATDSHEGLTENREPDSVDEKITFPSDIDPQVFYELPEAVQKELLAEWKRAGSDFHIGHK

Structure (SMILES) | Potency | activity, negative = inhibition
CCn1c(C(=O)Nc2cc(Cl)ccc2C)cc2sc(Cl)cc21 |  | 36.3%
CCOC(=O)c1cccc(NC(=O)C(Cc2ccccc2)NS(=O)(=O)c2cccc3nsnc23)c1 (centres undefined) |  | 39.6%
COC(=O)C1=C(c2ccccc2)c2ccccc2S(=O)(=O)N1CC(=O)Nc1ccccc1C(F)(F)F |  | -2.37%
COc1ccc(CCNC(=O)CCCn2c(=O)c3ccccc3n(Cc3ccc(F)cc3Cl)c2=O)cc1OC |  | 4.28%
O=C1C[C@H]2C=CCc3cccc(c32)CN1Cc1ccccc1 |  | 2.61%
O=C(CSc1nc(=O)n2ccccc2n1)Nc1ccc2c(c1)OCCO2 |  | 15%
CCCCCCCNc1ccc(/C=C/c2ccnc3ccccc23)cc1 |  | 34.6%
Cc1ccc(C)c2[nH]c(=O)c(CN(Cc3cccnc3)C(=S)NCc3ccco3)cc12 | 44.7 µM (active) | 
COc1ccccc1/C=C/C=N/n1c(-c2ccc(Cl)cc2Cl)n[nH]c1=S |  | 23.2%
OCCN1CCOCCOCCN(CCO)CCN(CCO)CC1 |  | 10.2%
CCc1cc2c(-c3ccccc3)cc(=O)oc2c2c1OCN(Cc1ccc(C)cc1)C2 |  | 21.1%
Cc1ccc(C)c(NC(=O)C2Cc3ccccc3CN2C(=O)OCc2ccccc2)c1 (centres undefined) |  | -32.5%
Cc1ccc(C)c2sc(NC(=O)c3ccc(S(=O)(=O)N4CCCC4)cc3)nc12 |  | 13.9%
O=[N+]([O-])c1ccc(N(CCO)Cc2ccccc2)c([N+](=O)[O-])c1 |  | 22.6%
Cc1ccc(-n2ncc3c(=O)n(Cc4cccc(C(F)(F)F)c4)cnc32)cc1C |  | 2.4%
Cc1cc(C(=O)Nc2ccc(C)c(S(=O)(=O)N3CCOCC3)c2)c2ccccc2n1 |  | 30.7%
O=C(COC(=O)c1cccc(Br)c1)Nc1cccc2c1C(=O)c1ccccc1C2=O |  | 52.3%
Cc1ccc(S(=O)(=O)N(CC(=O)NCc2ccco2)c2ccccc2C)cc1 |  | 42.4%
CN(C)c1ccc(C=Nc2ccc(/C=C/c3ccnc4ccccc34)cc2)cc1 |  | -10.6%
Cc1ccc(-c2nn(-c3ccccc3)cc2/C=C/C(=O)Nc2cccc(S(N)(=O)=O)c2)cc1 |  | 6.92%
Cc1nc(C)c(C(=O)N(c2ccc(C)c(C)c2)C(C(=O)NCc2ccco2)c2ccccc2)s1 (centres undefined) | 79.4 µM (active) | 
COc1ccccc1C(=O)OCc1cc(=O)n2nc(-c3cccs3)sc2n1 | 79.4 µM (active) | 

Structure (SMILES) | Potency | activity, negative = inhibition
O=C1c2ccccc2-c2ncnc3c(N4CCOCC4)cc(N4CCOCC4)c1c23 |  | 12.6%
CC(=O)c1ccc(S(=O)(=O)Nc2ccc(-c3ccc4nncn4n3)cc2)cc1 | 50.1 µM (active) | 
CSc1ccc(CCNC(=O)c2cnn(-c3ccccc3)c2-n2cccc2)cc1 |  | 8.13%
O=C1CCC[C@@H]2C[C@@]3(C[C@@H]4CCN1[C@H]24)Nc1ccccc1NC3=NCc1ccccc1 |  | 114%
Cc1cc(C(=O)OCC(=O)NCc2ccco2)c(C)n1-c1ccccc1 | 22.4 µM (active) | 
CCCCN(CC)CCCNC(=O)c1nn(C)c2c1CS(=O)(=O)c1ccccc1-2 |  | 18.5%
COc1ccccc1N1CCN(C(=O)C2Cc3ccccc3CN2C(=O)c2ccco2)CC1 (centres undefined) |  | -9.63%
COC(=O)c1ccc(NC(=O)c2cccc3c2C(=O)N(C2CCCCC2)C3)cc1 |  | 42.3%
CN(C)S(=O)(=O)c1cccc(-c2nn(-c3ccccc3)cc2/C=C2\SC(=S)N(CC(=O)O)C2=O)c1 | 31.6 µM (active) | 
COC(=O)c1ccc(NC(=O)c2cnn(-c3ccc(Cl)cc3)c2C2CCN(C(=O)OC(C)(C)C)CC2)cc1 | 89.1 µM (active) | 
CN(C)c1ccc(/C=N\Nc2ccc([N+](=O)[O-])cc2[N+](=O)[O-])cc1Cl |  | -14%
CCOc1ccc(NC(=O)c2ccc(NC(=O)CN3C(=O)C(=O)N(CC(C)C)C3=O)cc2)cc1 |  | 21.4%
Cc1ccc(C=O)cc1Cl |  | 27.8%
O=C(NCCS(=O)(=O)N1CCN(c2ccc(F)cc2)CC1)c1ccccc1Br |  | 34.6%
COc1ccc(S(=O)(=O)N(CC(=O)NCc2ccco2)c2ccc(F)cc2)cc1 |  | 95%
COc1ccc(N2CCN(C3CC(=O)N(c4ccc5c(c4)OCCO5)C3=O)CC2)cc1 (centres undefined) |  | -17.7% [at 58.9 µM]
CS(=O)(=O)c1ccc(Cl)c(NC(=O)COC(=O)c2ncc(Cl)c(Cl)c2Cl)c1 |  | 27.4%
COc1cccc(CNC(=O)CN2C(=O)CCc3cc(S(=O)(=O)N4CCOCC4)ccc32)c1 |  | 2.67%
CN=C1SC(C(=O)O)CC(=O)N1C (centres undefined) | 89.1 µM (active) | 
CC(C)(C(=O)NO)c1ccccc1 |  | 22.6%
CC(=O)Nc1ccc(S(=O)(=O)NC2(C(F)(F)F)C(=O)NC(C)=C2C#N)cc1 (centres undefined) | 22.4 µM (active) | 
Cc1ccc(/C=N/NC(=O)Cn2nc(C)c(Br)c2C)o1 |  | -3.61%

Structure (SMILES) | Potency | activity, negative = inhibition
Cc1cccc(NC(=O)CSc2nnc(CNC(=O)c3cccc(C)c3)n2-c2ccccc2)c1 |  | -1.81%
Cc1ccnc(-n2sc3ccccc3c2=O)n1 | 25.1 µM (active) | 
Cc1cc(C)c2sc(NC(=O)c3ccc(S(=O)(=O)N4CCCC4)cc3)nc2c1 |  | -1.58%
COc1ccc(C2Sc3ccccc3NC3=C2C(=O)c2ccccc23)c(OC)c1OC (centres undefined) |  | 19.2%
COc1ccccc1-n1c(-c2cc(-c3ccco3)[nH]n2)n[nH]c1=S | 8.91 µM (active) | 
Cn1c(=O)oc2cc(S(=O)(=O)CCC(=O)NCCc3ccc(Cl)cc3)ccc21 |  | 21.8%
c1ccc(-n2nnnc2N2CCOCC2)cc1 |  | 9.14%
COc1cccc(CNC(=O)c2ccc3c(Cl)c4c(nc3c2)CCCC4)c1 | 89.1 µM (active) | 
COc1ccc(C2CC(O)(c3ccccc3)Oc3cc(C)cc(C)c32)cc1 (centres undefined) |  | -9.41%
COc1ccc(C(=O)Nc2cccc(/C=C(/CCC(=O)O)c3nc4ccccc4s3)c2)cc1 | 12.6 µM (active) | 
Cn1c(=O)nc2n(-c3ccc(Br)cc3)c3cccc(Cl)c3cc-2c1=O |  | 9.36%
CC1(C)CC(=O)C/C(=N\NC(=O)c2cccs2)C1 |  | 1.79%
CC(=O)c1cc(NC(=O)c2ccccc2)c(=O)oc1/C=C/N(C)C |  | 23.6%
COc1ccc2c(c1)c(=O)c(S(=O)(=O)c1ccc(F)cc1)cn2CC(=O)Nc1ccc(C)cc1C |  | 25.1%
COC(=O)c1cnc(N2CCN(c3ccccc3OC)CC2)c2ccccc12 |  | -17.2%
Cc1ccc2nc(COc3ccccc3NC(=O)Nc3ccc(F)c(Cl)c3)cc(=O)n2c1 |  | 35.4%
O=C1/C(=C/c2coc3ccc(O)cc3c2=O)SC(=S)N1c1ccccc1 |  | -10.5%
O=C(NCCCN1CCN(c2cccc(Cl)c2)CC1)c1nnc(Cc2ccc(F)cc2Cl)o1 |  | 8.61%
CCCOC(=O)c1c(NC(=O)c2cc3nc(-c4ccc(OC)cc4)cc(C(F)(F)F)n3n2)sc2c1CCCC2 |  | -29%
O=C(CCc1nc2sc3c(c2c(=O)[nH]1)CCCC3)NCC(=O)Nc1ccccc1Br | 50.1 µM (active) | 
